# A selection: hits, their analogues and other compounds. The true share with any hit is near 3.1%.
# TRb-SRC2 inh: disrupts binding of human TR beta to SRC2; AID 1469; actives 0.065% (n = 280,000); P10828; Potency, µM (highest dose often 106 µM), for inactives: top-dose activity change, negative = inhibition, usual class: inhibitors; TRbeta-SRC2 peptide binding, fluorescence polarization; receptor liganded with 1 µM T3;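 also: plate controls were bound peptide for no effect and peptide without receptor for full effect; nearly all actives have a fitted effect of over 50% in size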
#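 Each compound concentration gave % activity, normalized to unbound and bound Texas Red SRC2 controls, from polarization read after 5 hr ambient incubation with T3-loaded human TRb LBD.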
# GoLoco inh red: blocks human Gai1 binding to RGS12 GoLoco peptide, red readout | P63096 | Gai1:RGS12 GoLoco peptide FP, rhodamine, 10 min | Potency, µM (titrated, usually from 61.6 µM), for inactives: at the top dose activity, negative = inhibition, usual class: inhibitors | actives 0.44% (n = 230,000) | AID 880; active = well fitted inhibition curve with a large enough effect, not every such curve was filed as active; inactive = no such curve, though single readings can be large or run the other way; also: nearly all actives have a fitted effect of over 30% in size
# Target sequence (P63096 whole entry, looked up): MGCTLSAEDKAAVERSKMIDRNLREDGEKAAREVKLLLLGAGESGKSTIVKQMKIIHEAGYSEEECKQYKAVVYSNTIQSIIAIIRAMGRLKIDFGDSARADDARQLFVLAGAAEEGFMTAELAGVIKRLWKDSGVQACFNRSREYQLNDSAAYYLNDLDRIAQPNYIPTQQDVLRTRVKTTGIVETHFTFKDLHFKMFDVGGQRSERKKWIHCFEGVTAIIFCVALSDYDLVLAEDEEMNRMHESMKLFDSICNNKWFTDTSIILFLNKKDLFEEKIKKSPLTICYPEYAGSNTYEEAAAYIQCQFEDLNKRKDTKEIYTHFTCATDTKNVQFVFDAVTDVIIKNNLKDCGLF
# TR SRC2 fluor cs: alters Texas Red total fluorescence, flagging assay interference | TRb/SRC2 Texas Red total fluorescence interference | Potency, µM (series often up to 106 µM), for the others: at the top dose fluorescence change, negative = quenching | actives 0.29% (n = 280,000); active = well fitted curve in either direction with a large enough effect; inconclusive = small, poorly fitted or top-dose-only effect
#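 Flags fluorescent or light-absorbing compounds by total fluorescence, S + 2P, at 555 nm excitation and 632 nm emission. Mixture: 20 nM Texas Red SRC2 peptide, 0.6 uM human TRb LBD, 1 uM T3, 5% DMSO; compound exposure 5 h at ambient temperature.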
# Tau ThT inhib: blocks human tau fibril formation measured by thioflavin T | P10636 | recombinant tau K18 P301L, heparin-induced fibrillization, ThT fluorescence | Potency, µM (doses to about 57.4 µM), for the others: at the top dose activity, negative = inhibition, actives largely listed as inhibitors | actives 2.1% (n = 270,000); also: nearly all actives have a fitted effect of over 55% in size
# Target sequence (P10636 561-689 P618L limits assumed): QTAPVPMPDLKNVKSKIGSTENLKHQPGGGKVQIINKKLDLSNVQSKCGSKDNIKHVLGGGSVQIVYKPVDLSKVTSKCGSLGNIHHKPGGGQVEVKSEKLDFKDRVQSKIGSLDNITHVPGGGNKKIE
#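 Tau K18 P301L fragment (15 uM unlabeled plus 0.24 uM Alexa 594-labeled) in 100 mM sodium acetate pH 7 with compound, fibrillization induced by 20 uM heparin for 6 hr at 37 C. Thioflavin T (30 uM) added, fluorescence read after 1 hr (ex 450, em 510 nm).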
# Tau fluor counter: counter-screen for tau fibril formation inhibitors. tau K18 P301L (four-repeat tau fragment) Alexa594 fluorescence, heparin fibrillization. Potency, µM (doses to about 57.7 µM), without a hit: at the highest dose activity change, negative = decrease. actives 0.93% (n = 280,000); also: nearly all actives have a fitted effect of over 55% in size
#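 Human K18 P301L tau (15 uM unlabeled plus 0.24 uM Alexa 594-labeled, final) in 100 mM sodium acetate pH 7 was mixed with compound and 20 uM heparin and incubated 6 hr at 37 C.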
# Tau FP inhib: tau fibrillization inhibition (FP). P10636. Potency, µM (series often up to 57.7 µM), without a hit: top-dose activity, negative = inhibition, usual class: inhibitors. K18 P301L tau heparin fibrillization, Alexa594 FP, 6 h. actives 0.39% (n = 280,000); also: nearly all actives have a fitted effect of over 55% in size
#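 FP of Alexa 594-tau after heparin (20 uM) induction. Substrate: human K18 P301L, 15 uM unlabeled, 0.24 uM labeled. Buffer 100 mM sodium acetate pH 7. 6 hr, 37 C.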
# The depositor's hits bear a star; ? = inconclusive; . = no result given; [ ] = another dose, or the depositor's remark. Unless noted, calls follow the shape of the dose curve; as a rule, active = well fitted curve in the direction sought with a large enough effect; inconclusive = small, poorly fitted or top-dose-only effect, or another doubt; inactive = no such curve, though single readings can be large; an effect the other way counts as inactive or inconclusive. Unless noted, % is scaled to controls: 0 for no effect and ±100 for the full control effect; potency is read from the fitted curve at half-maximal effect.
SMILES,TRb-SRC2 inh,GoLoco inh red,TR SRC2 fluor cs,Tau ThT inhib,Tau fluor counter,Tau FP inhib
COc1ccc(NC(=O)Nc2nnc(N3CCCC3)s2)cc1,-5%,.,-1%,-13%,0%,13%
COC(=O)C(N)CS (stereo not drawn),5%,-43%,1%,18µM*,-25%,?
Cc1oc(-c2ccc(F)cc2)cc1-c1nn2c(-c3ccoc3C)nnc2s1,-8%,16%,-11%,?,-6%,2%
Cc1ccc(-n2nnnc2C(Cl)c2nnnn2-c2ccc(C)cc2)cc1,-5%,-5%,0%,20µM*,-17%,?
CCN(CC)S(=O)(=O)c1cccc(NC(=O)Nc2cccc(C(F)(F)F)c2)c1,-6%,-20%,-6%,-14%,?,7.9µM*
CC(=O)c1ccc(NC(=S)Nc2ccn(Cc3ccc(Br)cc3)n2)cc1,0%,6%,-6%,10%,10µM*[quencher],?
CCc1cc(=O)oc2cc(C)c3c(C)coc3c12,-6%,5%,4%,-4%,1%,-4%
O=c1cc(-c2ccco2)nc(-c2cccs2)o1,-10%,5%,-2%,12%,7%,-13%
CCOc1ccc(NC(=O)c2c(NCc3ccc(C)o3)sc3c2CCCCC3)cc1,-1%,.,-2%,22µM*,-23%,?
COCCN=c1scc(-c2ccco2)n1/N=C/c1ccc(O)c(O)c1O,0%,63%,-19%,13µM*,?,25µM*
COC(=O)Cc1ccc(NC(=S)N2CCCCC2C)cc1 (stereo not drawn),-6%,10%,-2%,-4%,-6%,8%
COc1ccc(Cl)cc1C(=O)CSc1nnnn1C1CCCCC1,0%,9%,0%,-15%,-20%,4%
CCOC(=O)c1c(C)sc(-c2c(-c3ccc(OC)c(F)c3)[nH]c3c2c(=O)[nH]c(=O)n3C)c1O,8%,.,8%,?,13µM*[quencher],13%
CCOc1ccc(Nc2nc(C)c(NC(=O)c3cccc(OC)c3)c(Nc3ccc(OCC)cc3)n2)cc1,-2%,.,-1%,?,11µM*[quencher],12%
COc1cc(C(c2c(C)[nH][nH]c2=O)c2c(C)[nH][nH]c2=O)ccc1OC(=O)c1cccc([N+](=O)[O-])c1,?,8%,-2%,?,?,-1%
Cc1ccc2nc(-c3ccc4c(c3)OCCO4)cc(C(=O)O)c2c1,-10%,192%,0%,-4%,-1%,6%
Cc1ccc(S(=O)(=O)NC(C)C(c2cccs2)N2CCOCC2)cc1 (stereo not drawn),3%,-4%,1%,-3%,-11%,-9%
Cc1ccc(C=C2C(=O)c3ccccc3C2=O)s1,?,198%,45µM*[fluorescent],14µM*,1%,12%
Cc1cccc(N=Cc2cc(Br)cc(Cl)c2O)c1,-5%,29%,0%,14µM*,-9%,-14%
CC1CC(OCC(O)CN2CCOCC2)CC(C)(C)C1 (stereo not drawn),-2%,8%,2%,1%,3%,-6%
O=C(Cn1c(-c2cccs2)cc2ccccc21)N1CCN(c2ccccc2F)CC1,-27%,.,100µM*[quencher],-1%,-7%,-3%
COc1cccc(C(=O)/C=C/Nc2cc(C)ccc2O)c1,-2%,-19%,-11%,3.5µM*,16µM*[quencher],6%
O=C(Nc1nc(=S)ss1)c1ccc(Cl)cc1Cl,4%,-5%,-1%,32µM*,-10%,?
Cc1nc(NC(=O)c2ccccc2)sc1-c1csc(Nc2cccc(Cl)c2)n1,-12%,15%,-4%,7.9µM*,11µM*[quencher],?
COc1ccc(-c2[nH]ncc2N=Nc2ccccc2)cc1,-3%,6%,-6%,16µM*,?,?
SMILES,TRb-SRC2 inh,GoLoco inh red,TR SRC2 fluor cs,Tau ThT inhib,Tau fluor counter,Tau FP inhib
CCN1CCN(c2csc3ccc(F)cc3c2=O)CC1,7%,.,2%,?,-5%,4%
CC(C)COc1ccc(C(=O)NCC2(N3CCN(C)CC3)CCCCC2)cc1,-2%,.,0%,2%,-6%,-1%
OCCC1CN(Cc2cnc(-c3ccccc3)s2)CCN1C1CCCC1 (stereo not drawn),1%,14%,2%,-6%,-5%,-5%
COC(=O)c1ccccc1NC(=O)CCCN1C(=O)C(c2ccccc2)Oc2cccnc21 (stereo not drawn),0%,.,-4%,-15%,-23%,0%
O=C1C(=Cc2cccs2)C(=O)c2ccccc21,-2%,-2%,1%,4%,4%,-2%
CCOc1ccc(/C=C/C(=O)Nc2ccc(C(N)=O)cc2)cc1OC,-26%,8%,1%,0%,-2%,-10%
CCN(CC)S(=O)(=O)c1cccc(N=NC2=C(O)CCCC2=O)c1,40µM*,3%,?,-10%,-10%,-3%
O=C(O)CC/C(=C\c1ccccc1[N+](=O)[O-])c1nc2ccccc2s1,-11%,-3%,0%,-13%,-6%,6%
C=CCn1c(O)c(CN2CCCCC2)c(C)c(C#N)c1=O,-20%,164%,10%,25µM*,-25%,?
CCOc1ccc(NC(=O)c2c(NCc3cc(OC)c(OC)cc3OC)sc3c2CCCC3)cc1,-1%,.,-24%,?,?,4%
COc1cc2c(cc1OC)-c1c(OC)c(OC)cc3ccnc(c13)C2=O,-9%,0%,-2%,7.1µM*,?,-21%
CCSc1c(C(=O)NC)ccc2c1C(=O)c1ccccc1C2=O,-4%,1%,-6%,?,-9%,6%
CCOC(=O)Cc1csc(NC(=O)CSc2nnc(C(C)C)n2C)n1,-6%,-8%,-8%,-5%,-4%,-5%
COc1ccccc1-c1cc2nc(C)c(CCC(=O)NCc3cccc(Cl)c3)c(C)n2n1,-5%,.,?,-13%,-15%,-3%
COc1ccc(Cn2c(O)c(C=Nc3ccc(O)cc3)c3ccccc3c2=O)cc1,-2%[53 µM],7%,-3%[53 µM],?,4.5µM*[quencher],?
Cc1[nH]c2ccccc2c1CCNC(=O)c1c(N)no[n+]1[O-],-1%,5%,-7%,?,-25%,-6%
Oc1ccc(N=Nc2n[nH]c(-c3ccc(Br)cc3)n2)cc1,-1%,9%,-9%,2.2µM*,?,-15%
COC(=O)c1c(C)[nH]c(-c2csc(N)n2)c1C,5%,37%,1%,25µM*,?,-13%
CCOc1ccc(C(=O)Nc2c(C)nc(Nc3ccccc3)nc2Nc2ccccc2)cc1OCC,-8%,.,1%,?,?,-9%

# Source: PubChem BioAssay
